# High-throughput results as filed in PubChem BioAssay.
# Hits are enriched below; roughly 1.2% of the tested compounds scored in any of these assays.
# RAD54 inh: inhibitors of human RAD54 branch migration; Q92698; RAD54 Holliday junction branch migration, FAM/BHQ fluorescence; inhibition, % at 10.4 µM; 360,000 compounds, 0.14% hits;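 active means mean normalized replicate activity at least 40 and at least half of replicates scoring 40 or more; inconclusive means only one of the two criteria met; inactive means mean below 40 and under half of replicates reaching 40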;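 further: 0% = median of neutral control wells and 100% = median of positive control wells; inhibitors cause a drop in the FAM fluorescence signal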
# RAD52 anneal inh: blocks human RAD52 DNA annealing; P43351; recombinant RAD52 DNA annealing, FRET fluorescence; inhibition, % at 18.7 µM; 360,000 compounds, 0.46% hits; AID 651710;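 active means every replicate showing at least 50% inhibition; inconclusive means mean inhibition at least 50% but not in every replicate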
# Target sequence (P43351 whole entry, looked up): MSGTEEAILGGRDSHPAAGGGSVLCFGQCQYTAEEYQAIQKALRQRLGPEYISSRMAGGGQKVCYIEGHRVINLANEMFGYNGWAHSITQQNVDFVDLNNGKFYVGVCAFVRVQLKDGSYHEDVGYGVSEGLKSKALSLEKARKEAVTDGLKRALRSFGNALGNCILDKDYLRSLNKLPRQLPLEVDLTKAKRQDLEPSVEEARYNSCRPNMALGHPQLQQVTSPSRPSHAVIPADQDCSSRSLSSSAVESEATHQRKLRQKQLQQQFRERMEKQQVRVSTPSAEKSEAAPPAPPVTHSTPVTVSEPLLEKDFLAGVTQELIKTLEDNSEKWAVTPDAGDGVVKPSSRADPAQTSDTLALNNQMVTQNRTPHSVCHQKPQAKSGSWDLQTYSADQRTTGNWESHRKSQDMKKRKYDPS
# N-glyco inh: N-linked glycosylation inhibition. 360,000 compounds, 0.23% hits. D54 ERlucT glycosylation luciferase reporter, 24 h; percent of 100 nM tunicamycin response. AID 588692. reporter increase, % at 12.5 µM;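 active means mean luciferase reporter signal, scaled so untreated is 0 and the glycosylation-blocking control 100, at or above a set limit in every replicate; inconclusive means mean reaches the limit but not every replicate does; inactive means mean below the limit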;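 further: luciferase carries N-glycosylation sites so blocking glycosylation raises the light; 0% = median of neutral control wells and 100% = median of 100 nM tunicamycin wells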
# CASP6 VEID inh: blocks human caspase-6 cleavage activity; 350,000 compounds, 0.53% hits; purified caspase-6, Z-VEID-R110 cleavage fluorescence; inhibition, % at 12.5 µM;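 active means mean inhibition across replicates at least about 35%, with every replicate also reaching that limit, limit read from the data; inconclusive means only one of the two criteria met; inactive means neither criterion met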;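 further: 0% = median of neutral control wells and 100% = no fluorescence left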
# NSD2 HMT inh: inhibitors of human histone methyltransferase NSD2 | O96028 | NSD2 peptide methylation, AlphaScreen, 120 min | inhibition, % at 12.5 µM | 310,000 compounds, 0.54% hits | AID 743445; in the data active means inhibition above about 50%
# * hit, by the source's call; i = inactive; ? = inconclusive; . = no result shown.
SMILES,RAD54 inh,RAD52 anneal inh,N-glyco inh,CASP6 VEID inh,NSD2 HMT inh
O=C(Nc1cccc(Cl)c1)N[C@H]1CC[C@H](CCNC(=O)C2CCCCC2)O[C@@H]1CO,1,1,.,-1,.
CCOC(=O)c1ccc(S(=O)(=O)N2CCC(C(=O)N3CCN(c4ccccc4OC)CC3)CC2)cc1,1,8,-1,48*,3
C[C@H](CO)N1C[C@H](C)[C@@H](CN(C)Cc2ccc(Oc3ccccc3)cc2)Oc2c(NC(=O)C3CCCCC3)cccc2C1=O,5,6,.,2,.
CCOc1ncccc1C(=O)Nc1ccc2c(c1)OCO2,.,-14,1,2,-1
CCOC(=O)[C@H]1[C@H]2COc3ccc(Br)cc3[C@@H]2N2C(=O)c3cc(Br)ccc3NC(=O)[C@@]12C,0,-15,2,-3,.
O=C(/C=C/c1ccco1)N1CCN(S(=O)(=O)c2ccccc2)CC1,-3,-80,1,48*,-1
C[C@H](CO)N1C[C@H](C)[C@H](CN(C)Cc2ccc(-c3ccccc3)cc2)Oc2ccc(NC(=O)CCCN(C)C)cc2C1=O,23,22,.,2,.
Cc1ccc(S(=O)(=O)N(C)C[C@@H]2Oc3ccc(NC(=O)Nc4c(C)noc4C)cc3CC(=O)N([C@@H](C)CO)C[C@@H]2C)cc1,55*,5,.,.,.
COC(=O)C1C(O)C(C)C(O)C(C)(O)/C=C\C=C(/C)C(=O)Nc2c(C)c(OC(C)=O)c3c(c2O)C(=O)C(C)=C2OCOC(=C23)/C(C)=C/C(C)(O)C(O)C(C)C1O (stereo not given),9,-7,0,57*,11
O=C(NCCC1=CCCCC1)C1CCC(CNc2nc(=S)[nH]c3ccccc23)CC1 (stereo not given),4,-6,58*,-2,0
Cc1ccc2cccc(OCc3ccc(F)cc3)c2n1,-2,-10,-1,1,-2
O=C(O)c1cccc(S(=O)(=O)Nc2ccc([N+](=O)[O-])cc2O)c1,0,-13,4,0,16
C[C@H]1CN([C@@H](C)CO)C(=O)c2cccc(NS(=O)(=O)c3cn(C)cn3)c2O[C@H]1CN(C)C(=O)Nc1ccc(C(F)(F)F)cc1,-13,-6,.,1,.
COc1cccc(NC(=O)N[C@H]2C=C[C@H](CC(=O)Nc3ccccc3)O[C@H]2CO)c1,.,-10,.,2,.
Cc1noc(C)c1NC(=O)N(C)C[C@H]1Oc2c(NS(=O)(=O)c3ccccc3)cccc2C(=O)N([C@@H](C)CO)C[C@@H]1C,2,-7,.,-4,.
Cc1cc(NCCN2CCOCC2)n2c(nc3ccccc32)c1C#N,7,.,2,.,-4
COc1ccc(S(=O)(=O)Nc2ccc3c(c2)CC(=O)N([C@@H](C)CO)C[C@@H](C)[C@H](CN(C)Cc2ccc(C(=O)Nc4ccccc4N)cc2)O3)cc1,.,-11,.,0,.
O=C(C[C@H]1CC[C@H](NC(=O)Cc2cccnc2)[C@H](CO)O1)NCc1ccc2c(c1)OCO2,2,0,.,.,.
COc1ccccc1NS(=O)(=O)c1cc(C(=O)NC2CCN(Cc3ccccc3)CC2)ccc1C,.,-34,.,55*,1
C[C@H]1CN([C@@H](C)CO)S(=O)(=O)c2ccc(C#CCN(C)C)cc2O[C@H]1CN(C)Cc1ccc2c(c1)OCO2,-8,-2,.,36*,.
COc1ccc(NC(=O)N(C)C[C@H]2Oc3ccc(N(C)C)cc3C(=O)N([C@@H](C)CO)C[C@@H]2C)cc1,-3,4,.,-17,.
O=C(CN1CCN(S(=O)(=O)c2ccc(Cl)cc2)CC1)c1ccc(O)c(O)c1,3,.,-4,.,121*
CC(C1SC(=S)NC1=O)C1SC(=S)NC1=O (stereo not given),-6,-430,-1,68*,31
CC(C)C(OC(=O)C1=Cc2ccccc2OC1)C(=O)NCC1CCCO1 (stereo not given),16,-65,0,47*,.
COCC(=O)Nc1ccc2c(c1)OC[C@H](C)N(Cc1cc(F)ccc1F)C[C@@H](C)[C@@H](OC)CN(C)C2=O,-9,5,.,-2,.
SMILES,RAD54 inh,RAD52 anneal inh,N-glyco inh,CASP6 VEID inh,NSD2 HMT inh
CC(C)NC(=O)N[C@H]1C=C[C@@H](CC(=O)NC2Cc3ccccc3C2)O[C@@H]1CO,-14,4,.,-4,.
CCOc1ccc(-n2c(=S)sc3c(=O)[nH]c(SCC(=O)N4CCC(C)CC4)nc32)cc1,4,-51,0,43*,5
C[C@@H]1CN([C@H](C)CO)C(=O)Cc2cc(NC(=O)CCN3CCOCC3)ccc2O[C@@H]1CN(C)Cc1ccc(Cl)c(Cl)c1,-10,6,.,0,.
C[C@@H](O)C1NC(=O)[C@H](CCCCN)NC(=O)c2cc([N+](=O)[O-])cc(F)c2NCCCC[C@@H](C(N)=O)NC1=O (stereo not given in full),54*,.,1,.,.
O=C(NCC[C@@H]1CC[C@@H](NC(=O)C2CCCCC2)[C@H](CO)O1)c1cnccn1,3,2,.,1,.
CC1CCCC(NC(=O)COC(=O)c2ccc([N+](=O)[O-])s2)C1C (stereo not given),-1,-14,-2,57*,34
CC(C)NC(=O)N(C)C[C@H]1Oc2ncc(C#CC3CC3)cc2C(=O)N([C@H](C)CO)C[C@H]1C,2,5,.,5,.
COc1ccc2c3c(n(C)c2c1)[C@H](CO)N(CC1CC1)CC31CCN(C(=O)CN(C)C)CC1,.,54*,.,-60,.
O=C(COc1ccc2c3c(c(=O)oc2c1)CCC3)NCCCN1CCOCC1,2,-9,2,-1,1
C[C@@H]1CN([C@@H](C)CO)C(=O)c2cc(NC(=O)C3CCCCC3)ccc2O[C@@H](C)CCCCO[C@@H]1CN(C)C(=O)Nc1ccc(C(F)(F)F)cc1,0,60*,.,-2,.
O=C(O)c1cccc(-n2cccc2/C=C2\NC(=O)N(Cc3ccc(F)cc3)C2=O)c1,.,-65,-3,72*,28
CCC(=O)N1C[C@@H](O)COC[C@@H]2O[C@H](CC(=O)NCc3ccccc3Cl)CC[C@H]21,8,.,.,.,.
O=c1c2ccccc2[nH]c2ccc(O)cc12,4,-19,2,38*,1
O=C(/C=C/c1ccccc1Cl)c1cccnc1,-5,.,11,.,0
O=C(Nc1ccccc1F)N1C[C@@H]2N[C@H](C1)C2c1ccc(/C=C/c2ccccc2)cc1 (stereo not given in full),.,69*,.,-1,.
CC(=O)c1ccc(NC(=O)C[n+]2ccc(N(C)C)cc2)cc1,1,3,1,-31,1
Cc1cc(C)c2c(c1)NC(C(=O)O)C1CC=CC21 (stereo not given),-15,-213,-2,64*,31
C[C@H](CO)N1C[C@H](C)[C@H](CN(C)C(=O)Nc2ccccc2)Oc2ccc(NC(=O)Nc3ccc(F)cc3)cc2C1=O,9,2,.,0,.
CO[C@H]1CN(C)C(=O)c2ccc(NC(=O)Nc3cccc(F)c3)cc2OC[C@@H](C)N(C(C)=O)C[C@H]1C,0,-4,.,2,.
O=C(O)CCCNC(=O)/C=C/c1ccco1,.,17,4,60*,24
O=C1C(=O)c2ccccc2C(O)=C1CCCCl,3,.,-18,.,106*
C[C@H](CO)N1C[C@H](C)[C@H](CN(C)C(=O)NC2CCCCC2)Oc2ccc(NC(=O)NC3CCCCC3)cc2C1=O,3,10,.,.,.
CCc1cc(OCCN(C)C)ccc1Cl,.,-5,2,-1,3
C[C@H]1CN([C@@H](C)CO)C(=O)c2c(c3ccccc3n2C)-c2ccccc2CO[C@@H]1CN(C)C(=O)CCN(C)C,8,59*,.,-2,.
